Measurements: the supplement of paper PMC10849652
Of roughly 7,900 targets only a part is listed; those with a hit were picked by preference. About 0.6% of all pairs of compound and target were hits. A number with no mark means an inactive call.

Key:
Assay in all cases: log2 fold change, soluble protein after heating vs DMSO (PISA); higher = thermal stabilisation; K562 cells, 10 uM, 30 min; active = over 0.2 and 3.5 SD of the protein, either way, in both replicates (recomputed)
[1] = compound: COC1=CC=C(C=C1)CN2C=CC3=C2C=C(C=C3)C(=O)NO
Procedure, shortened: (§1)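 K562 cells (2×10^6 cells/mL) were treated with 10 μM compound for 30 min, and aliquots were heated for 3 min over 48°C-58°C. Pooled aliquots were extracted in PBS with 0.5% NP-40 at 4°C, and the supernatant after 21,000xg for 90 min was measured by TMTpro 16plex LC-MS/MS with channel sums equalised. Reported thermal stability, relative to control samples and from duplicates, is a log2 fold change.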

filanesib = compound: CON(C)C(=O)N1N=C(c2cc(F)ccc2F)S[C@@]1(CCCN)c1ccccc1 [filanesib]
Procedure, shortened: as §1

zotarolimus = compound: CO[C@H]1C[C@@H]2CC[C@@H](C)[C@@](O)(O2)C(=O)C(=O)N2CCCC[C@H]2C(=O)O[C@H]([C@H](C)C[C@@H]2CC[C@H](n3cnnn3)[C@H](OC)C2)CC(=O)[C@H](C)/C=C(\C)[C@@H](O)[C@@H](OC)C(=O)[C@H](C)C[C@H](C)/C=C/C=C/C=C/1C [zotarolimus]
Procedure, shortened: as §1

idasanutlin = compound: COc1cc(C(=O)O)ccc1NC(=O)[C@@H]1N[C@@H](CC(C)(C)C)[C@](C#N)(c2ccc(Cl)cc2F)[C@H]1c1cccc(Cl)c1F [idasanutlin]
Procedure, shortened: as §1

alisertib = compound: COc1cc(Nc2ncc3c(n2)-c2ccc(Cl)cc2C(c2c(F)cccc2OC)=NC3)ccc1C(=O)O [alisertib]
Procedure, shortened: as §1

[2] = compound: COc1cc2nc(-c3cc(F)ccc3O)nc(N[C@@H]3CNC[C@H]3C(C)(C)O)c2cc1OC
Procedure, shortened: as §1

gefitinib = compound: COc1cc2ncnc(Nc3ccc(F)c(Cl)c3)c2cc1OCCCN1CCOCC1 [gefitinib]
Procedure, shortened: as §1

[3] = compound: COc1cccc2cc(-c3nc([C@H]4CC[C@H](C(=O)O)CC4)n4ncnc(N)c34)[nH]c12
Procedure, shortened: as §1

lapatinib = compound: CS(=O)(=O)CCNCc1ccc(-c2ccc3ncnc(Nc4ccc(OCc5cccc(F)c5)c(Cl)c4)c3c2)o1 [lapatinib]
Procedure, shortened: as §1

pictilisib = compound: CS(=O)(=O)N1CCN(Cc2cc3nc(-c4cccc5[nH]ncc45)nc(N4CCOCC4)c3s2)CC1 [pictilisib]
Procedure, shortened: as §1

[4] = compound: CS(=O)(=O)c1ccc(-c2cnc(N)c(C(=O)Nc3ccccc3)n2)cc1
Procedure, shortened: as §1

crizotinib = compound: C[C@@H](Oc1cc(-c2cnn(C3CCNCC3)c2)cnc1N)c1c(Cl)ccc(F)c1Cl [crizotinib]
Procedure, shortened: as §1

[5] = compound: C[C@@H]1COCCN1C2=NC(=NC(=C2)C3(CC3)S(=O)(=O)C)C4=C5C=CNC5=CC=C4
Procedure, shortened: as §1

[6] = compound: C[C@H](C1=CC=C(C=C1)C(=O)NC2=C3C=CNC3=NC=C2)N
Procedure, shortened: as §1

duvelisib = compound: C[C@H](Nc1ncnc2nc[nH]c12)c1cc2cccc(Cl)c2c(=O)n1-c1ccccc1 [duvelisib]
Procedure, shortened: as §1

gandotinib = compound: Cc1cc(Nc2cc(CN3CCOCC3)c3nc(C)c(Cc4ccc(Cl)cc4F)n3n2)n[nH]1 [gandotinib]
Procedure, shortened: as §1

tozasertib = compound: Cc1cc(Nc2cc(N3CCN(C)CC3)nc(Sc3ccc(NC(=O)C4CC4)cc3)n2)n[nH]1 [tozasertib]
Procedure, shortened: as §1

[7] = compound: Cc1cc(SCc2sc(-c3ccc(C(F)(F)F)cc3)nc2C)ccc1OCC(=O)O
Procedure, shortened: as §1

doramapimod = compound: Cc1ccc(-n2nc(C(C)(C)C)cc2NC(=O)Nc2ccc(OCCN3CCOCC3)c3ccccc23)cc1 [doramapimod]
Procedure, shortened: as §1

ispinesib = compound: Cc1ccc(C(=O)N(CCCN)[C@@H](c2nc3cc(Cl)ccc3c(=O)n2Cc2ccccc2)C(C)C)cc1 [ispinesib]
Procedure, shortened: as §1

Sequence of UniProt Q96RR4 (Q96RR4 whole entry, looked up): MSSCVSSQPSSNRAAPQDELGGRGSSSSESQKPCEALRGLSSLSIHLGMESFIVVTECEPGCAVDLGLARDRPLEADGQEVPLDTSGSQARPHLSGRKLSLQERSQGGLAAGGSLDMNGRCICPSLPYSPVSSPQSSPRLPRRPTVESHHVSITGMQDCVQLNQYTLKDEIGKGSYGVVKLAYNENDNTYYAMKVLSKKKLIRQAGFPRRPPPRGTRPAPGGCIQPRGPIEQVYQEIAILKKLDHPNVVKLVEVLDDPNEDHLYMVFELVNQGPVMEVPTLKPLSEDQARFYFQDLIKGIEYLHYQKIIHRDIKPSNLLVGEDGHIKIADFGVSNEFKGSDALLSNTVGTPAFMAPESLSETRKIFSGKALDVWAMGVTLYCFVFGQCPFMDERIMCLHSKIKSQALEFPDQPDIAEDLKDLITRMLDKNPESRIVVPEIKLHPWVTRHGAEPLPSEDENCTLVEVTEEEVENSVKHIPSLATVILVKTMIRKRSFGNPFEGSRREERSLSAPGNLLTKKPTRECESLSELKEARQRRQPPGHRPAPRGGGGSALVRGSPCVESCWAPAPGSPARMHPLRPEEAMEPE
Sequence of UniProt P46108 (P46108 whole entry, looked up): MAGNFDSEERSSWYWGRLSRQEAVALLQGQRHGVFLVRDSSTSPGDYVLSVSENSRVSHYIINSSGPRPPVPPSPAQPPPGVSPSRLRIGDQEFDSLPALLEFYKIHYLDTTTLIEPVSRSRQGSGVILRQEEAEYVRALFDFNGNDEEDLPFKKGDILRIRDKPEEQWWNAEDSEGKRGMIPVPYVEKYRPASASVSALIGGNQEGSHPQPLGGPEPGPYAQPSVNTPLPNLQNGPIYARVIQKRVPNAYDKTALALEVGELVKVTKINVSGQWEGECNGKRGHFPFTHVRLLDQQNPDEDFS
Sequence of UniProt O15182 (O15182 whole entry, looked up): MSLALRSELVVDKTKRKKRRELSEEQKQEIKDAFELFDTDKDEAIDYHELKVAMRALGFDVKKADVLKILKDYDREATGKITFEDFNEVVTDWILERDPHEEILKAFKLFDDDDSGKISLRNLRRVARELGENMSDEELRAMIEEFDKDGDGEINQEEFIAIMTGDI
Sequence of UniProt Q8NHZ8 (Q8NHZ8 whole entry, looked up): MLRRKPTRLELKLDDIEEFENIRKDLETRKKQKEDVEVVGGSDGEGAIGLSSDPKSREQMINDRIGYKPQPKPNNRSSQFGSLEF
Sequence of UniProt Q14839 (Q14839 whole entry, looked up): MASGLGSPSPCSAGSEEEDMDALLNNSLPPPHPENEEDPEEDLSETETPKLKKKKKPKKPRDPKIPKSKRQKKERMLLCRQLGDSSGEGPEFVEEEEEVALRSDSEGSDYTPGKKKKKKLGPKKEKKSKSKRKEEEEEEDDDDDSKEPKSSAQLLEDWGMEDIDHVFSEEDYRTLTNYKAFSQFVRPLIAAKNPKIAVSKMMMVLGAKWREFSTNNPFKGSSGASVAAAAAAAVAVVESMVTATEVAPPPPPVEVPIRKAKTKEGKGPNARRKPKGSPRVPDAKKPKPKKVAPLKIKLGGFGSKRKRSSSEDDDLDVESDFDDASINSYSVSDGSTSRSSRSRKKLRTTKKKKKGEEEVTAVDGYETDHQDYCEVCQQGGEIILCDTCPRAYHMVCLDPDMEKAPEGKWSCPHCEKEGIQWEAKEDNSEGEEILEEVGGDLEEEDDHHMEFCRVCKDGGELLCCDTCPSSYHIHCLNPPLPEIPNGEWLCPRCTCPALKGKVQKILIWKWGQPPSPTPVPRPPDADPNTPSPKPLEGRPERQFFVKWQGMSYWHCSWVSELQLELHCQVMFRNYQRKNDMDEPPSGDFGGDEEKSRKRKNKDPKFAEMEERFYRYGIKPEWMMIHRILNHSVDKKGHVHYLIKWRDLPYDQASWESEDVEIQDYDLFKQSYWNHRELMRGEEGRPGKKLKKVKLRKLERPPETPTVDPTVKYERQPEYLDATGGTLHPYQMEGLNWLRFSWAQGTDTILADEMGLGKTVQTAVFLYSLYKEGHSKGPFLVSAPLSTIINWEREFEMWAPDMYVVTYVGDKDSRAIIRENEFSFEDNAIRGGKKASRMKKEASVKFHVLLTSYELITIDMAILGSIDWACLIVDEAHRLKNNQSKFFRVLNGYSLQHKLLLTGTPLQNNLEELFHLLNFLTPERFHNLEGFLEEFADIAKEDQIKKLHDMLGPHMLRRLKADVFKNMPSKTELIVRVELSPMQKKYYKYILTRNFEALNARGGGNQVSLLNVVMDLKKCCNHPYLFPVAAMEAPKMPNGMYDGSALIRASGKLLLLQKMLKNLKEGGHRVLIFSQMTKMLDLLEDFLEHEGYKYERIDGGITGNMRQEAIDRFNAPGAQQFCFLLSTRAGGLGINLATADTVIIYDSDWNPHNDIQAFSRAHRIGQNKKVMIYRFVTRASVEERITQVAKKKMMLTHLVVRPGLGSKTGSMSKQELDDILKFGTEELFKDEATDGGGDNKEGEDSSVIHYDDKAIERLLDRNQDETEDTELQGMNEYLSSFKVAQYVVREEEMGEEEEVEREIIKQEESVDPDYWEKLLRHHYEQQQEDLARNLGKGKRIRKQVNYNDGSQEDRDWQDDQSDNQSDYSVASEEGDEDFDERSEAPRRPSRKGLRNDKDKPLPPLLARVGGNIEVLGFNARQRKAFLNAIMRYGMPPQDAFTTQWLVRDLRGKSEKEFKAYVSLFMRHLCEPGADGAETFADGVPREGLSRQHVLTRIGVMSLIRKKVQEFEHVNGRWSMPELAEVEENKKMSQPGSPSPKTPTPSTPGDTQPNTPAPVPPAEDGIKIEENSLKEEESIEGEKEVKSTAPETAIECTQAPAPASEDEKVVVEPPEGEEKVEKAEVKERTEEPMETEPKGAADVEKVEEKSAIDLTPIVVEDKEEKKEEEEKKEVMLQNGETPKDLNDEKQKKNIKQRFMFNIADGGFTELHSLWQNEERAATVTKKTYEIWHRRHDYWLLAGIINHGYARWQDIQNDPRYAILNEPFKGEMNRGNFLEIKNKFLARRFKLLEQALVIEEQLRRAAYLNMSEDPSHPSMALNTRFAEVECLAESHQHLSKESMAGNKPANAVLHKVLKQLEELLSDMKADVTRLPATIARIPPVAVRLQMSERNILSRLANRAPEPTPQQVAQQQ
Sequence of UniProt P45973 (P45973 whole entry, looked up): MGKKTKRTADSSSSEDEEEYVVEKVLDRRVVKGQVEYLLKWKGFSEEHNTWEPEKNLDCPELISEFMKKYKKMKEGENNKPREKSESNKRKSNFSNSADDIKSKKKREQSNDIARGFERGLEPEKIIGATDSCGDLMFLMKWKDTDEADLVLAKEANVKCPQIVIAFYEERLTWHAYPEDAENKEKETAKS
Sequence of UniProt Q01459 (Q01459 whole entry, looked up): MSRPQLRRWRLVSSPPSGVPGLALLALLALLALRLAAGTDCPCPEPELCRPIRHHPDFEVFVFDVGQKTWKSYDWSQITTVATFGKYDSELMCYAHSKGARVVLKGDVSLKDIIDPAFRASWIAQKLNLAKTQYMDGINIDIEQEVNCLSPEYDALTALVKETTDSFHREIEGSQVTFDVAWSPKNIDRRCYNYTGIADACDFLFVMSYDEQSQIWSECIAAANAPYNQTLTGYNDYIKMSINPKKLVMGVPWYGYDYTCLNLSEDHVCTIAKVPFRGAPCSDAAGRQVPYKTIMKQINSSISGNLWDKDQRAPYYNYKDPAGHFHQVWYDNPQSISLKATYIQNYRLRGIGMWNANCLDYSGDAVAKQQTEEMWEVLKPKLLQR
Sequence of UniProt Q6NZI2 (Q6NZI2 whole entry, looked up): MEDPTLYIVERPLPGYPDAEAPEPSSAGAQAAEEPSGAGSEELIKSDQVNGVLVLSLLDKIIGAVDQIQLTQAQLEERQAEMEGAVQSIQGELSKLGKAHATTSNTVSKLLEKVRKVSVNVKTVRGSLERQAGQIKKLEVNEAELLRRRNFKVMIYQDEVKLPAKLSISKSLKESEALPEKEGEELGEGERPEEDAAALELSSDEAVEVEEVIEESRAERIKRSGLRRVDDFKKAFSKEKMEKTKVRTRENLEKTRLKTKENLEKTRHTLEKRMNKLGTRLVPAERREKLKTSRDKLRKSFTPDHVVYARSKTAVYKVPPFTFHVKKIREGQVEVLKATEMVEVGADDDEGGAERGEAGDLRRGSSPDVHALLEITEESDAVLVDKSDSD

Target CHD4 isoform 2 (UniProt Q14839) has a log2 fold change [1] of 0.04, a log2 fold change (filanesib) of 0.079 and a log2 fold change (zotarolimus) of 0.019. The log2 fold change (idasanutlin) was 0.045, the log2 fold change (alisertib) was 0 and the log2 fold change [2] was -0.099. For the same target, the log2 fold change (gefitinib) was 0.055, the log2 fold change [3] was -0.097 and the log2 fold change (lapatinib) was 0.013. For the same target, the log2 fold change (pictilisib) was -0.028, the log2 fold change [4] was -0.02 and the log2 fold change (crizotinib) was -0.08. For the same target, the log2 fold change [5] was 0.098, the log2 fold change [6] was 0.057 and the log2 fold change (duvelisib) was -0.021. The log2 fold change (gandotinib) was -0.009, the log2 fold change (tozasertib) was 0.233 and the log2 fold change [7] was 0.186. For the same target, the log2 fold change (doramapimod) was 0.014 and the log2 fold change (ispinesib) was -0.05.

CTBS (UniProt Q01459) gave a log2 fold change [1] of -0.006, a log2 fold change (filanesib) of -0.038 and a log2 fold change (zotarolimus) of 0.002. It also gave a log2 fold change (idasanutlin) of 0.018, a log2 fold change (alisertib) of -0.032 and a log2 fold change [2] of 0.026. The log2 fold change (gefitinib) was 0.01, the log2 fold change [3] was 0.055 and the log2 fold change (lapatinib) was 0.004. For the same target, the log2 fold change (pictilisib) was -0.068, the log2 fold change [4] was -0.05 and the log2 fold change (crizotinib) was -0.166. The log2 fold change [5] was -0.078, the log2 fold change [6] was 0.04 and the log2 fold change (duvelisib) was 0.017. The log2 fold change (gandotinib) was -0.078, the log2 fold change (tozasertib) was 0.069 and the log2 fold change [7] was -0.018. For the same target, the log2 fold change (doramapimod) was 0.009 and the log2 fold change (ispinesib) was -0.092.

For CRK (UniProt P46108), the log2 fold change [1] was 0.072, the log2 fold change (filanesib) was 0.008 and the log2 fold change (zotarolimus) was 0.144. The log2 fold change (idasanutlin) was 0.061, the log2 fold change (alisertib) was -0.107 and the log2 fold change [2] was 0.011. For the same target, the log2 fold change (gefitinib) was -0.006, the log2 fold change [3] was 0.025 and the log2 fold change (lapatinib) was 0.012. For the same target, the log2 fold change (pictilisib) was 0.043, the log2 fold change [4] was 0.043 and the log2 fold change (crizotinib) was -1.02 (active). The log2 fold change [5] was 0.008, the log2 fold change [6] was -0.064 and the log2 fold change (duvelisib) was -0.025. The log2 fold change (gandotinib) was -0.096, the log2 fold change (tozasertib) was -0.254 and the log2 fold change [7] was 0.058. It also gave a log2 fold change (doramapimod) of 0.01 and a log2 fold change (ispinesib) of -0.004.

CETN3 (UniProt O15182) showed a log2 fold change [1] of -0.211, a log2 fold change (filanesib) of -0.026 and a log2 fold change (zotarolimus) of 0.041. It also gave a log2 fold change (idasanutlin) of 0.068, a log2 fold change (alisertib) of -0.058 and a log2 fold change [2] of 0.161. For the same target, the log2 fold change (gefitinib) was -0.001, the log2 fold change [3] was 0.072 and the log2 fold change (lapatinib) was -0.175. For the same target, the log2 fold change (pictilisib) was 0.061, the log2 fold change [4] was -0.018 and the log2 fold change (crizotinib) was 0.014. For the same target, the log2 fold change [5] was -0.084, the log2 fold change [6] was -0.071 and the log2 fold change (duvelisib) was 0.057. It also gave a log2 fold change (gandotinib) of 0.094, a log2 fold change (tozasertib) of 0.037 and a log2 fold change [7] of -0.094. It also gave a log2 fold change (doramapimod) of -0.018 and a log2 fold change (ispinesib) of 0.

In the case of CAMKK2 (UniProt Q96RR4), the log2 fold change [1] is reported as -0.063, the log2 fold change (filanesib) is reported as 0.085 and the log2 fold change (zotarolimus) is reported as -0.077. It also gave a log2 fold change (idasanutlin) of -0.091, a log2 fold change (alisertib) of -0.377 and a log2 fold change [2] of 0.12. For the same target, the log2 fold change (gefitinib) was 0.019, the log2 fold change [3] was 0.015 and the log2 fold change (lapatinib) was 0.025. For the same target, the log2 fold change (pictilisib) was 0.035, the log2 fold change [4] was 0 and the log2 fold change (crizotinib) was 0.106. It also gave a log2 fold change [5] of -0.045, a log2 fold change [6] of -0.182 and a log2 fold change (duvelisib) of 0.093. For the same target, the log2 fold change (gandotinib) was -0.221, the log2 fold change (tozasertib) was 0.15 and the log2 fold change [7] was 0. For the same target, the log2 fold change (doramapimod) was 0.086 and the log2 fold change (ispinesib) was -0.204.

For CAVIN1 (UniProt Q6NZI2), the log2 fold change [1] was -0.012, the log2 fold change (filanesib) was 0.109 and the log2 fold change (zotarolimus) was 0. The log2 fold change (idasanutlin) was 0.15, the log2 fold change (alisertib) was -0.098 and the log2 fold change [2] was -0.107. It also gave a log2 fold change (gefitinib) of -0.1, a log2 fold change [3] of -0.159 and a log2 fold change (lapatinib) of 0.089. It also gave a log2 fold change (pictilisib) of -0.094, a log2 fold change [4] of -0.023 and a log2 fold change (crizotinib) of -0.046. It also gave a log2 fold change [5] of -0.34, a log2 fold change [6] of 0.174 and a log2 fold change (duvelisib) of -0.131. It also gave a log2 fold change (gandotinib) of 0.145, a log2 fold change (tozasertib) of 0.058 and a log2 fold change [7] of 0.06. It also gave a log2 fold change (doramapimod) of 0.135 and a log2 fold change (ispinesib) of 0.067.

CBX5 (UniProt P45973) was tested, and the log2 fold change [1] was 0.119, the log2 fold change (filanesib) was -0.046 and the log2 fold change (zotarolimus) was 0.029. The log2 fold change (idasanutlin) was -0.014, the log2 fold change (alisertib) was -0.062 and the log2 fold change [2] was 0.003. For the same target, the log2 fold change (gefitinib) was 0.024, the log2 fold change [3] was 0.022 and the log2 fold change (lapatinib) was 0.019. The log2 fold change (pictilisib) was 0.106, the log2 fold change [4] was 0.012 and the log2 fold change (crizotinib) was 0.128. For the same target, the log2 fold change [5] was -0.037, the log2 fold change [6] was -0.058 and the log2 fold change (duvelisib) was 0.029. It also gave a log2 fold change (gandotinib) of -0.015, a log2 fold change (tozasertib) of -0.01 and a log2 fold change [7] of 0.059. For the same target, the log2 fold change (doramapimod) was -0.045 and the log2 fold change (ispinesib) was 0.092.

Work on CDC26 (UniProt Q8NHZ8) yielded a log2 fold change [1] of -0.031, a log2 fold change (filanesib) of 0.085 and a log2 fold change (zotarolimus) of -0.011. For the same target, the log2 fold change (idasanutlin) was -0.053, the log2 fold change (alisertib) was -0.023 and the log2 fold change [2] was 0. The log2 fold change (gefitinib) was 0.003, the log2 fold change [3] was -0.017 and the log2 fold change (lapatinib) was -0.023. The log2 fold change (pictilisib) was -0.125, the log2 fold change [4] was 0.036 and the log2 fold change (crizotinib) was 0.153. For the same target, the log2 fold change [5] was 0.016, the log2 fold change [6] was 0.212 and the log2 fold change (duvelisib) was -0.097. It also gave a log2 fold change (gandotinib) of -0.033, a log2 fold change (tozasertib) of 0.096 and a log2 fold change [7] of -0.021. For the same target, the log2 fold change (doramapimod) was -0.017 and the log2 fold change (ispinesib) was 0.406.
